Measured values as given in PubChem BioAssay AID1159580 (chemical genetic matrix, 2015).
Values joined by “and” are separate entries in the source; they are usually repeats but may differ in a detail not shown here. Equal values may be shown once. Hit rate of the full screen: of about 5,500 compounds, about 2,000 (36%) were called active. About 18% were inconclusive and are not listed. No stated cut-off is given here; in the data, active means normalized growth mostly below about 0.91 (no sharp cut-off); inconclusive means no clear call, values can overlap the other calls; inactive means mostly above about 0.92. Some of the results follow.

Experiment: chemical genetic growth profiling, strain panel (AID 1159580);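 further: tested at 20 µM; growth read once vehicle control cultures reached saturation at 30 °C; 1 = growth at the plate median or of vehicle wells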
Conditions: S. cerevisiae deletion strains, growth OD

Measured: normalized growth

CC[C@@]1(O)C(=O)OCc2c1cc1n(c2=O)Cc2cc3ccccc3nc2-1
active: locus YAL013W, strain DEP1, stronger effect = lower value 0.829 | locus YAL021C, strain ccr4, stronger effect = lower value 0.327 | locus YAL026C, strain drs2, stronger effect = lower value 0.626 | locus YAL030W, strain snc1, stronger effect = lower value 0.813 | locus YBL061C, strain skt5, stronger effect = lower value 0.859 | locus YBR009C, strain hhf1, stronger effect = lower value 0.681 | locus YBR023C, strain chs3, stronger effect = lower value 0.803 | locus YBR231C, strain swc5, stronger effect = lower value 0.696 | locus YCL011C, strain gbp2, stronger effect = lower value 0.577 | locus YCL016C, strain dcc1, stronger effect = lower value 0.134 | locus YCL029C, strain bik1, stronger effect = lower value 0.884 | locus YCL061C, strain MRC1, stronger effect = lower value 0.821 | locus YCL069W, strain vba3, stronger effect = lower value 0.788 | locus YCR088W, strain abp1, stronger effect = lower value 0.747 | locus YDL005C, strain med2, stronger effect = lower value 0.882 | locus YDL035C, strain GPR1, stronger effect = lower value 0.843 | locus YDL074C, strain BRE1, stronger effect = lower value 0.613 | locus YDL101C, strain DUN1, stronger effect = lower value 0.654 | locus YDL134C, strain PPH21, stronger effect = lower value 0.81 | locus YDL185W, strain tfp1, stronger effect = lower value 0.782 | locus YDL192W, strain arf1, stronger effect = lower value 0.838 | locus YDR001C, strain nth1, stronger effect = lower value 0.882 | locus YDR069C, strain doa4, stronger effect = lower value 0.767 | locus YDR101C, strain arx1, stronger effect = lower value 0.897 | locus YDR137W, strain rgp1, stronger effect = lower value 0.74 | locus YDR159W, strain sac3, stronger effect = lower value 0.821 | locus YDR162C, strain NBP2, stronger effect = lower value 0.688 | locus YDR195W, strain ref2 0.538 | locus YDR297W, strain sur2, stronger effect = lower value 0.884 | locus YDR318W, strain mcm21, stronger effect = lower value 0.796 | locus YDR334W, strain swr1, stronger effect = lower value 0.786 | locus YDR335W, strain msn5, stronger effect = lower value 0.841 | locus YDR388W, stronger effect = lower value 0.793 | locus YDR392W, strain spt3, stronger effect = lower value 0.284 | locus YDR502C, strain sam2, stronger effect = lower value 0.803 | locus YEL003W, strain gim4, stronger effect = lower value 0.834 | locus YEL037C, strain rad23, stronger effect = lower value 0.851 | locus YEL061C, strain CIN8 (second series), stronger effect = lower value 0.848 | locus YER015W, strain faa2, stronger effect = lower value 0.784 | locus YER016W, strain bim1, stronger effect = lower value 0.754 | locus YER155C, strain BEM2, stronger effect = lower value 0.837 | locus YER167W, strain BCK2, stronger effect = lower value 0.82 | locus YFR010W, strain ubp6, stronger effect = lower value 0.617 | locus YGL078C, strain dbp3, stronger effect = lower value 0.883 | locus YGL086W, strain mad1, stronger effect = lower value 0.847 | locus YGL173C, strain kem1, stronger effect = lower value 0.882 | locus YGL227W, strain vid30, stronger effect = lower value 0.894 | locus YGL240W, strain doc1, stronger effect = lower value 0.565 | locus YGL248W, strain PDE1, stronger effect = lower value 0.879 | locus YGL253W, strain hxk2, stronger effect = lower value 0.885 | locus YGR135W, strain pre9, stronger effect = lower value 0.878 | locus YGR229C, strain SMI1, stronger effect = lower value 0.384 | locus YGR252W, strain gcn5, stronger effect = lower value 0.655 | locus YHR079C, strain IRE1 (second series), stronger effect = lower value 0.801 | locus YHR079C, strain IRE1, stronger effect = lower value 0.791 | locus YHR129C, strain ARP1, stronger effect = lower value 0.801 | locus YHR142W, strain chs7, stronger effect = lower value 0.772 | locus YHR200W, strain rpn10, stronger effect = lower value 0.711 | locus YIL073C, strain SPO22, stronger effect = lower value 0.598 | locus YIL125W, strain kgd1, stronger effect = lower value 0.774 | locus YIR030C, strain dcg1, stronger effect = lower value 0.826 | locus YJL092W, strain hpr5, stronger effect = lower value 0.22 | locus YJL095W, strain BCK1 (second series), stronger effect = lower value 0.855 | locus YJL095W, strain BCK1, stronger effect = lower value 0.751 and 0.84 | locus YJL115W, strain asf1, stronger effect = lower value 0.132 | locus YJL129C, strain trk1, stronger effect = lower value 0.537 | locus YJL154C, strain vps35, stronger effect = lower value 0.811 | locus YJL164C, strain tpk1, stronger effect = lower value 0.634 | locus YJL166W, strain qcr8, stronger effect = lower value 0.748 | locus YJL187C, strain SWE1 (second series), stronger effect = lower value 0.848 | locus YJL187C, strain SWE1, stronger effect = lower value 0.876 | locus YJR043C, strain POL32, stronger effect = lower value 0.561
inactive: locus YBR021W, strain FUR4, stronger effect = lower value 0.889 | locus YBR171W, strain sec66, stronger effect = lower value 0.949 | locus YBR229C, strain ROT2, stronger effect = lower value 0.982 | locus YBR279W, strain paf1, stronger effect = lower value 0.98 | locus YDL040C, strain nat1, stronger effect = lower value 0.952 | locus YDR150W, strain NUM1, stronger effect = lower value 0.998 | locus YEL061C, strain CIN8, stronger effect = lower value 0.947 | locus YER110C, stronger effect = lower value 0.944 | locus YER111C, strain swi4, stronger effect = lower value 0.97 | locus YER155C, strain BEM2 (second series), stronger effect = lower value 0.887 | locus YGL167C, strain pmr1, stronger effect = lower value 0.95 | locus YHR013C, strain ard1, stronger effect = lower value 0.868 | locus YHR027C, strain rpn1, stronger effect = lower value 0.933 | locus YHR094C, strain hxt1, stronger effect = lower value 0.941 | locus YIL066C, strain RNR3, stronger effect = lower value 0.921 | locus YJL134W, strain LCB3, stronger effect = lower value 0.997 | locus YJL168C, strain set2, stronger effect = lower value 0.961
0.94 (inactive) and 0.843 (active): locus YHR030C, strain SLT2, stronger effect = lower value
